Source: PubChem BioAssay AID1159580 (chemical genetic matrix, 2015)
Among all 5,500 compounds or so, about 2,000 (36%) were called active. About 18% were inconclusive and are not listed. No stated cut-off is given here; in the data, active means normalized growth mostly below about 0.91 (no sharp cut-off); inconclusive means no clear call, values can overlap the other calls; inactive means mostly above about 0.92. The list shows a part of the results.

Assay: chemical genetic growth profiling, strain panel (AID 1159580);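 further: tested at 20 µM; growth read once vehicle control cultures reached saturation at 30 °C; 1 = growth at the plate median or of vehicle wells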
Settings: growth OD

Measured: normalized growth

CO[C@@]1(NC(=O)C(C(=O)O)c2ccc(O)cc2)C(=O)N2C(C(=O)O)=C(CSc3nnnn3C)CO[C@@H]21 (some centres not stated)
inactive: S. cerevisiae deletion strains, locus YJR075W, strain HOC1, stronger effect = lower value 1.02 | S. cerevisiae deletion strains, locus YKL009W, strain mrt4, stronger effect = lower value 1 | S. cerevisiae deletion strains, locus YKL068W, stronger effect = lower value 1.01 | S. cerevisiae deletion strains, locus YKL085W, strain MDH1 (second series), stronger effect = lower value 1.01 | S. cerevisiae deletion strains, locus YKL085W, strain MDH1, stronger effect = lower value 1.01 | S. cerevisiae deletion strains, locus YKL160W, strain elf1, stronger effect = lower value 0.962 | S. cerevisiae deletion strains, locus YKL190W, strain CNB1, stronger effect = lower value 1.02 | S. cerevisiae deletion strains, locus YKR001C, strain vps1, stronger effect = lower value 1.02 | S. cerevisiae deletion strains, locus YKR026C, strain gcn3, stronger effect = lower value 0.998 | S. cerevisiae deletion strains, locus YKR091W, strain srl3, stronger effect = lower value 0.976 | S. cerevisiae deletion strains, locus YLL001W, strain dnm1, stronger effect = lower value 0.922 | S. cerevisiae deletion strains, locus YLL026W, stronger effect = lower value 0.986 | S. cerevisiae deletion strains, locus YLL041C, strain sdh2, stronger effect = lower value 0.988 | S. cerevisiae deletion strains, locus YLR027C, strain aat2, stronger effect = lower value 1 | S. cerevisiae deletion strains, locus YLR039C, strain RIC1, stronger effect = lower value 1.02 | S. cerevisiae deletion strains, locus YLR058C, strain SHM2, stronger effect = lower value 1.01 | S. cerevisiae deletion strains, locus YLR102C, strain apc9, stronger effect = lower value 1.02 | S. cerevisiae deletion strains, locus YLR113W, strain HOG1, stronger effect = lower value 0.995 | S. cerevisiae deletion strains, locus YLR221C, strain rsa3, stronger effect = lower value 0.945 | S. cerevisiae deletion strains, locus YLR258W, strain gsy2, stronger effect = lower value 0.984 | S. cerevisiae deletion strains, locus YLR262C, strain YPT6 (second series), stronger effect = lower value 0.946 | S. cerevisiae deletion strains, locus YLR262C, strain YPT6, stronger effect = lower value 0.999 | S. cerevisiae deletion strains, locus YLR268W, strain sec22, stronger effect = lower value 1.04 | S. cerevisiae deletion strains, locus YLR320W, strain mms22, stronger effect = lower value 0.967 | S. cerevisiae deletion strains, locus YLR330W, strain CHS5, stronger effect = lower value 1.01 | S. cerevisiae deletion strains, locus YLR342W, strain FKS1 (second series), stronger effect = lower value 0.996 | S. cerevisiae deletion strains, locus YLR342W, strain FKS1, stronger effect = lower value 0.99 | S. cerevisiae deletion strains, locus YLR357W, strain rsc2, stronger effect = lower value 0.945 | S. cerevisiae deletion strains, locus YLR370C, strain arc18, stronger effect = lower value 0.978 | S. cerevisiae deletion strains, locus YLR371W, strain rom2, stronger effect = lower value 1.03 | S. cerevisiae deletion strains, locus YLR384C, strain iki3, stronger effect = lower value 0.982 | S. cerevisiae deletion strains, locus YLR418C, strain cdc73, stronger effect = lower value 1.02 | S. cerevisiae deletion strains, locus YML016C, strain PPZ1, stronger effect = lower value 1 | S. cerevisiae deletion strains, locus YML032C, strain rad52, stronger effect = lower value 1.03 | S. cerevisiae deletion strains, locus YML120C, strain ndi1, stronger effect = lower value 0.951 | S. cerevisiae deletion strains, locus YML124C, strain tub3, stronger effect = lower value 1.01 | S. cerevisiae deletion strains, locus YMR058W, strain fet3, stronger effect = lower value 0.975 | S. cerevisiae deletion strains, locus YMR078C, strain ctf18, stronger effect = lower value 1.02 | S. cerevisiae deletion strains, locus YMR125W, strain sto1, stronger effect = lower value 0.953 | S. cerevisiae deletion strains, locus YMR129W, stronger effect = lower value 0.994 | S. cerevisiae deletion strains, locus YMR205C, strain PFK2, stronger effect = lower value 0.946 | S. cerevisiae deletion strains, locus YMR223W, strain ubp8, stronger effect = lower value 0.985 | S. cerevisiae deletion strains, locus YMR231W, strain pep5, stronger effect = lower value 0.991 | S. cerevisiae deletion strains, locus YMR263W, strain SAP30, stronger effect = lower value 1.02 | S. cerevisiae deletion strains, locus YMR307W, strain GAS1, stronger effect = lower value 0.971 | S. cerevisiae deletion strains, locus YNL067W, strain RPL9B, stronger effect = lower value 1.02 | S. cerevisiae deletion strains, locus YNL071W, strain lat1, stronger effect = lower value 0.989 | S. cerevisiae deletion strains, locus YNL128W, strain TEP1, stronger effect = lower value 1.01 | S. cerevisiae deletion strains, locus YNL153C, strain GIM3, stronger effect = lower value 1.01 | S. cerevisiae deletion strains, locus YNL183C, strain NPR1, stronger effect = lower value 0.949 | S. cerevisiae deletion strains, locus YNL209W, strain ssb2, stronger effect = lower value 0.978 | S. cerevisiae deletion strains, locus YNL233W, strain BNI4, stronger effect = lower value 1.01 | S. cerevisiae deletion strains, locus YNL248C, strain rpa49, stronger effect = lower value 1 | S. cerevisiae deletion strains, locus YNL250W, strain rad50, stronger effect = lower value 1.02 | S. cerevisiae deletion strains, locus YNL271C, strain bni1, stronger effect = lower value 1.01 | S. cerevisiae deletion strains, locus YNL298W, strain CLA4, stronger effect = lower value 1.02 | S. cerevisiae deletion strains, locus YNL307C, strain MCK1, stronger effect = lower value 1.01 | S. cerevisiae deletion strains, locus YNL322C, strain KRE1 (second series), stronger effect = lower value 0.971 | S. cerevisiae deletion strains, locus YNL322C, strain KRE1, stronger effect = lower value 1.01 | S. cerevisiae deletion strains, locus YNR049C, strain mso1, stronger effect = lower value 0.972 | S. cerevisiae deletion strains, locus YNR052C, strain pop2, stronger effect = lower value 1.02 | S. cerevisiae deletion strains, locus YOL006C, strain TOP1, stronger effect = lower value 1.06 | S. cerevisiae deletion strains, locus YOL012C, strain htz1 0.996 | S. cerevisiae deletion strains, locus YOL147C, strain pex11, stronger effect = lower value 1.01 | S. cerevisiae deletion strains, locus YOR001W, strain rrp6, stronger effect = lower value 1.01 | S. cerevisiae deletion strains, locus YOR061W, strain CKA2, stronger effect = lower value 1 | S. cerevisiae deletion strains, locus YOR069W, strain VPS5, stronger effect = lower value 1.01 | S. cerevisiae deletion strains, locus YOR070C, strain gyp1, stronger effect = lower value 0.992 | S. cerevisiae deletion strains, locus YOR080W, strain dia2, stronger effect = lower value 0.987 | S. cerevisiae deletion strains, locus YOR083W, strain WHI5, stronger effect = lower value 0.961 | S. cerevisiae deletion strains, locus YOR106W, strain vam3, stronger effect = lower value 0.973 | S. cerevisiae deletion strains, locus YOR136W, strain idh2, stronger effect = lower value 1.02 | S. cerevisiae deletion strains, locus YOR144C, strain elg1, stronger effect = lower value 1.02 | S. cerevisiae deletion strains, locus YOR184W, strain ser1, stronger effect = lower value 1.02 | S. cerevisiae deletion strains, locus YOR231W, strain MKK1, stronger effect = lower value 1 | S. cerevisiae deletion strains, locus YOR265W, strain rbl2, stronger effect = lower value 0.998 | S. cerevisiae deletion strains, locus YOR270C, strain vph1, stronger effect = lower value 0.967 | S. cerevisiae deletion strains, locus YOR290C, strain snf2, stronger effect = lower value 0.917 | S. cerevisiae deletion strains, locus YOR316C, strain cot1, stronger effect = lower value 1.02 | S. cerevisiae deletion strains, locus YPL051W, strain arl3, stronger effect = lower value 0.983 | S. cerevisiae deletion strains, locus YPL055C, strain LGE1, stronger effect = lower value 1.02 | S. cerevisiae deletion strains, locus YPL078C, strain atp4, stronger effect = lower value 0.97 | S. cerevisiae deletion strains, locus YPL106C, strain sse1, stronger effect = lower value 0.94 | S. cerevisiae deletion strains, locus YPL240C, strain hsp82, stronger effect = lower value 0.981 | S. cerevisiae deletion strains, locus YPL241C, strain CIN2, stronger effect = lower value 1 | S. cerevisiae deletion strains, locus YPL256C, strain CLN2, stronger effect = lower value 0.961 | S. cerevisiae deletion strains, locus YPR119W, strain clb2, stronger effect = lower value 1.02 | S. cerevisiae deletion strains, locus YPR141C, strain kar3, stronger effect = lower value 1.02 | S. cerevisiae deletion strains, locus YPR163C, strain tif3, stronger effect = lower value 1.02 | S. cerevisiae deletion strains, locus YPR167C, strain met16, stronger effect = lower value 1.02 | S. cerevisiae deletion strains, strain wtn01, stronger effect = lower value 1.02 | S. cerevisiae strains, strain wild type, stronger effect = lower value 1.01
